# From PubChem BioAssay
# Experiment: probe aNog binding to arrayed compounds – biochemical, biotinylated probe, 635/667 nm fluorescence, primary screen (AID 1115);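 also: probe is biotinylated aNog protein used at 0.15 µg/mL for 1 h at 4 C; z-score combines 667 nm fluorescence of each spot with its signal to noise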
# Settings: small-molecule microarray, higher = more signal
row,Structure (SMILES),composite z-score
1,COc1cc2c(cc1O)C(C1CC1)N(C)CC2 (stereo unspecified),-0.139
2,COC(=O)C1=CC(CCCO)=CC(c2cccs2)N(Cc2cccc(OC(F)(F)F)c2)C=C1C(=O)OC (stereo unspecified),0.145
3,COCCCNC(=O)[C@@]1(Sc2ccc(C)cc2)CC(=O)N(C2Cc3ccccc3C2)[C@@H]1c1ccc(CO)cc1,0.551
4,CN(C)c1ccc(C(O)C2C=CC3C(=O)NC(=O)C3N2Nc2ccccn2)cc1 (stereo unspecified),0.213
5,COc1ccccc1CN1C(=O)c2ccccc2[C@](Cc2ccccc2I)(C(=O)O)[C@@H]1c1ccc(CO)cc1,0.182
6,CC(C)N1CC=CC23O[C@@H]4C=CCCOC(=O)C4[C@H]2C(=O)N(CCCO)[C@@H]3C1=O (stereo partly specified),-0.0546
7,COc1ccc(C(=O)Nc2ccc(CN3C(=O)[C@]4(O[C@H](CC(=O)N5Cc6ccccc6C[C@H]5CO)[C@@H]([Si](C)(C)c5ccc(OC)cc5)[C@@H]4C)c4ccccc43)cc2)cc1,-0.31
8,Cn1cccc1C(O)C1C=CC2C(=O)N(c3ccccc3)C(=O)C2N1Nc1ccccc1 (stereo unspecified),0.977
9,CCOC(=O)C[C@H]1[C@H](OC(=O)c2cc3ccccc3oc2=O)[C@@H](NC(=O)CC(C)C)c2cc(OCCCO)ccc2N1C(=O)c1ccc2ccccc2n1,-0.143
10,CC[C@@H]1C=C(C(=O)O)[C@H](c2ccccc2)N1S(=O)(=O)c1ccc(C)cc1,-0.398
11,C=CC[C@@H](OC(=O)Nc1ccc(SC)cc1)c1ccc(O)c(F)c1,-0.036
